Assay results published in the supplement of paper PMC11732987, “Enantioselective OTUD7B fragment discovery through chemoproteomics screening and high-throughput optimisation” (Communications Chemistry, 2025).
Unmarked numbers belong to inactive results.

target: T1, OTUD6B (UniProt Q8N6M0); test: log2 ratio of Biotin-Ahx-Ub-VS probe labelling (fragment/DMSO); higher = less target engagement (more negative = stronger competition), active = hit call of the paper (q ≤ 0.05, log2 ratio ≤ -1); settings: compound concentration: 200 uM; treatment time: 3 h
T1 sequence (whole entry): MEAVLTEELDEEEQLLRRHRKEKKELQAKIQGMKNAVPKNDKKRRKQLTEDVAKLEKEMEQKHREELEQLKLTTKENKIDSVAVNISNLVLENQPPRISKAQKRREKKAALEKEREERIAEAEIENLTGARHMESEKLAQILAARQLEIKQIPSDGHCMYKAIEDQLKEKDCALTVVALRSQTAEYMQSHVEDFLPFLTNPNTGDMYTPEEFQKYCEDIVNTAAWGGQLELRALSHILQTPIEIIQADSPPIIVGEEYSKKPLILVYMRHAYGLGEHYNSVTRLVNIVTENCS
Procedure, shortened: (§1)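 Each value is an average log2 ratio of fragment to vehicle, tested by unpaired t-test. The underlying Spectronaut label-free quantities were global-median-normalised, and only proteins with ≥2 unique peptides were included. Triplicate HEK293T lysate samples (495 µg) were exposed to fragment at 200 µM or vehicle for 3 h, then to Biotin-Ahx-Ub-VS at 0.5 µM final for 1 h, before NeutrAvidin enrichment of labelled DUBs, LysC and trypsin digestion, and diaPASEF LC-MS/MS.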

Compound | log2 ratio of Biotin-Ahx-Ub-VS probe labelling
COc1cc(Cl)c(C)cc1NC(=O)CCl | -0.418
Cl.O=C(CCl)N1CCN(Cc2ccccc2)CC1 | -0.117
Cc1nc(CN2CCN(C(=O)CCl)CC2)cs1 | -0.238
O=C(CCl)Nc1cc(Cl)ccc1C(=O)O | 0.133
CN(C(=O)CCl)c1nc2ccccc2s1 | -0.243
O=C(CCl)NCCc1cccc2ccccc12 | 0.0475
CCCn1nccc1NC(=O)CCl | 0.0729
CNC(=O)C1CCN(C(=O)CCl)CC1 | -0.163
O=C(CCl)N1CCOC(c2cccc(F)c2)C1 (stereo not given) | -0.268
Cc1c(C#N)c(NC(=O)CCl)n(Cc2ccco2)c1C | -0.163
O=C(CCl)N1CCC(C(=O)N2CCCCCC2)CC1 | 0.0239
CN1C(=O)c2ccc(NC(=O)CCl)cc2C1=O | -0.407
C[C@H]1CN(C(=O)CCl)CCN1C(=O)c1cnn(C)c1.Cl | -0.288
CC1(NC(=O)CCl)CCS(=O)(=O)C1 (stereo not given) | -0.893
O=C(CCl)NCc1ccc(Cl)cc1 | -0.0688
O=C(CCl)Nc1ccc(N2CCCC2=O)cc1 | 0.116
Cc1ncsc1CCNC(=O)CCl | 0.143
Cc1cccc(C)c1NC(=O)CCl | -0.307

Compound | log2 ratio of Biotin-Ahx-Ub-VS probe labelling
Cc1cccc(C(CNC(=O)CCl)N2CCOCC2)c1.Cl (stereo not given) | -0.0947
Cc1cccc(NC(=O)CCl)c1C | -0.273
Cc1cc(C2CCCN2C(=O)CCl)nn1C.Cl (stereo not given) | -0.252
O=C(CCl)N1CCCC2CCCCC21 (stereo not given) | 0.111
Cc1cccc(N2CCC(NC(=O)CCl)C2=O)c1 (stereo not given) | -0.339
CC(O)CC1CCN(C(=O)CCl)CC1 (stereo not given) | -0.0339
Cc1nc(CC2CCN(C(=O)CCl)CC2)no1 | -0.781
CC1Cc2ccccc2N1C(=O)CCl (stereo not given) | -0.391
O=C(CCl)Nc1cccc(C(=O)N2CCSCC2)c1 | -0.0782
Cl.O=C(CCl)N1CCc2ncncc2C1 | -0.0834
NC(=O)C(Cc1ccccc1)NC(=O)CCl (stereo not given) | -0.129
CC(NC(=O)CCl)c1csc(-c2ccccc2)n1.Cl (stereo not given) | -0.597
Cc1ccc(CC(NC(=O)CCl)c2ccccn2)cc1.Cl (stereo not given) | 0.0158
O=C(CCl)N[C@H]1CCS(=O)(=O)c2ccccc21 | -0.0586
O=C(CCl)NCC(=O)N1CCCC1 | -0.139
CC(C)n1nccc1NC(=O)CCl | -0.189
Cc1cc(CC(C)NC(=O)CCl)n[nH]1 (stereo not given) | -0.0562

target: T2, OTUD7B (UniProt Q6GQQ9); test: as above; settings: compound concentration: 200 uM; treatment time: 3 h
T2 sequence (whole entry): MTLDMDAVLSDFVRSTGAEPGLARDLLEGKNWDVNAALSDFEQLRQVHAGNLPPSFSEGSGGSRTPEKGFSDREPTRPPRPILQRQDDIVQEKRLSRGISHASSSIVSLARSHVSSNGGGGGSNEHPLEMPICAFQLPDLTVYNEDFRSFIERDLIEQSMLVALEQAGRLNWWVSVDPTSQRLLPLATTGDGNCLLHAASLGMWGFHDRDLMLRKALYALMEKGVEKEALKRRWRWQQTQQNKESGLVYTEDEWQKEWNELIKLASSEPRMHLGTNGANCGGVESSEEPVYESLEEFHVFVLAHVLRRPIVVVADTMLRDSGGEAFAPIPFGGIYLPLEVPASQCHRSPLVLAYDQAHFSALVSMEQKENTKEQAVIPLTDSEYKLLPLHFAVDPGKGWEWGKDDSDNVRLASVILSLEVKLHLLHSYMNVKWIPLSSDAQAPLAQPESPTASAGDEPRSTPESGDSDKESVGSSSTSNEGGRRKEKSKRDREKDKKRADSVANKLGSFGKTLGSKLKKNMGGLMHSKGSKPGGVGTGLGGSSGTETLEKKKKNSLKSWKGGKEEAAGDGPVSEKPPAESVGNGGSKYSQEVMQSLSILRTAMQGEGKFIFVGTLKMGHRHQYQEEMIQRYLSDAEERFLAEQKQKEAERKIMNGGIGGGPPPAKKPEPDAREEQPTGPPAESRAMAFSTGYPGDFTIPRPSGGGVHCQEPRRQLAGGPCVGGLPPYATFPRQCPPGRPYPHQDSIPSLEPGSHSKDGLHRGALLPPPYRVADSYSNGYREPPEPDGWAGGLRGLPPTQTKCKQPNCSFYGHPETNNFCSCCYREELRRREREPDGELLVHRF
Procedure, shortened: as §1

Compound | log2 ratio of Biotin-Ahx-Ub-VS probe labelling
COc1cc(Cl)c(C)cc1NC(=O)CCl | -0.345
Cl.O=C(CCl)N1CCN(Cc2ccccc2)CC1 | -0.1
Cc1nc(CN2CCN(C(=O)CCl)CC2)cs1 | -0.265
O=C(CCl)Nc1cc(Cl)ccc1C(=O)O | -0.0733
CN(C(=O)CCl)c1nc2ccccc2s1 | -0.119
O=C(CCl)NCCc1cccc2ccccc12 | -0.286
CCCn1nccc1NC(=O)CCl | -1.42 (active)
CNC(=O)C1CCN(C(=O)CCl)CC1 | -0.121
O=C(CCl)N1CCOC(c2cccc(F)c2)C1 (stereo not given) | -1.75 (active)
Cc1c(C#N)c(NC(=O)CCl)n(Cc2ccco2)c1C | -1.87 (active)
O=C(CCl)N1CCC(C(=O)N2CCCCCC2)CC1 | -0.19
CN1C(=O)c2ccc(NC(=O)CCl)cc2C1=O | -1.76 (active)
C[C@H]1CN(C(=O)CCl)CCN1C(=O)c1cnn(C)c1.Cl | -0.168
CC1(NC(=O)CCl)CCS(=O)(=O)C1 (stereo not given) | -1.2 (active)
O=C(CCl)NCc1ccc(Cl)cc1 | -0.726
O=C(CCl)Nc1ccc(N2CCCC2=O)cc1 | -0.359
Cc1ncsc1CCNC(=O)CCl | -0.157
Cc1cccc(C)c1NC(=O)CCl | -0.52

Compound | log2 ratio of Biotin-Ahx-Ub-VS probe labelling
Cc1cccc(C(CNC(=O)CCl)N2CCOCC2)c1.Cl (stereo not given) | -0.255
Cc1cccc(NC(=O)CCl)c1C | -0.61
Cc1cc(C2CCCN2C(=O)CCl)nn1C.Cl (stereo not given) | -0.142
O=C(CCl)N1CCCC2CCCCC21 (stereo not given) | -0.246
Cc1cccc(N2CCC(NC(=O)CCl)C2=O)c1 (stereo not given) | -1.61 (active)
CC(O)CC1CCN(C(=O)CCl)CC1 (stereo not given) | -0.302
Cc1nc(CC2CCN(C(=O)CCl)CC2)no1 | -0.652
CC1Cc2ccccc2N1C(=O)CCl (stereo not given) | -0.238
O=C(CCl)Nc1cccc(C(=O)N2CCSCC2)c1 | -0.71
Cl.O=C(CCl)N1CCc2ncncc2C1 | -0.487
NC(=O)C(Cc1ccccc1)NC(=O)CCl (stereo not given) | -0.38
CC(NC(=O)CCl)c1csc(-c2ccccc2)n1.Cl (stereo not given) | -1.07 (active)
Cc1ccc(CC(NC(=O)CCl)c2ccccn2)cc1.Cl (stereo not given) | -0.295
O=C(CCl)N[C@H]1CCS(=O)(=O)c2ccccc21 | -1.71 (active)
O=C(CCl)NCC(=O)N1CCCC1 | -0.187
CC(C)n1nccc1NC(=O)CCl | -2.07 (active)
Cc1cc(CC(C)NC(=O)CCl)n[nH]1 (stereo not given) | -0.54
